Results filed as inconclusive are left out. The source made the active and inactive calls. Calls follow the shape of the dose curve; as a rule, active = well fitted cell-killing curve with a large enough effect; inconclusive = small, poorly fitted or top-dose-only effect, or effect the other way; inactive = flat fitted curve, though single readings scatter.
Experiments:
Test in all cases: Primary qHTS to identify gynecologic anti-cancer compounds using libraries of approved drugs and bioactive compounds (AID 1345084); also: nearly all actives have a fitted effect of over 55% in size
Settings in all cases: Gynecologic cancer cell panel viability, ATPlite luminescence, 48 h; series mostly up to 57.5 µM
OV90 = tested on: OV90
Summary of the method: (§1)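 Luminescence from the ATPlite ATP-monitoring reagent indicates viable cell number; lower signal means cytotoxicity. Cells received compound 16 h after seeding and were exposed for 48 h across five concentrations.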

PA-1 = tested on: PA-1
Summary of the method: as §1

SKOV3 = tested on: SKOV3
Summary of the method: as §1

Tov-21-G = tested on: Tov-21-G
Summary of the method: as §1

Tov112D = tested on: Tov112D
Summary of the method: as §1
% is scaled to controls: 0 for no effect and ±100 for the full control effect.

CC1(O)CCC2C(C3C1CCC3(C)O)C2(C)C (stereo not given)
inactive: Potency (OV90) | Potency (PA-1) | Potency (SKOV3) | Potency (Tov-21-G) | Potency (Tov112D)

CC/C=C\C(O)C(O)C1=C(C)C(=O)C2(O1)C(=O)NC(OC)(C(=O)c1ccccc1)C2O (stereo not given)
inactive: Potency (OV90) | Potency (PA-1) | Potency (SKOV3) | Potency (Tov-21-G) | Potency (Tov112D)

CC1(C)CC[C@]2(C(=O)O)CC[C@]3(C)C(=CCC4[C@@]5(C)C[C@@H](O)[C@H](O)[C@@](C)(CO)C5CC[C@]43C)C2C1 (stereo not given in full)
inactive: Potency (OV90) | Potency (PA-1) | Potency (SKOV3) | Potency (Tov-21-G) | Potency (Tov112D)

C[C@@H]1O[C@@H](O[C@H]2[C@H](OC(=O)[C@]34CCC(C)(C)C[C@H]3C3=CCC5[C@@]6(C)CC[C@H](O[C@@H]7O[C@H](CO[C@@H]8OC[C@H](O)[C@H](O)[C@H]8O)[C@@H](O)[C@H](O)[C@H]7O)C(C)(C)C6CC[C@@]5(C)[C@]3(C)C[C@H]4O)OC[C@@H](O)[C@@H]2O)[C@H](O)[C@H](O[C@@H]2OC[C@](O)(CO)[C@H]2O)[C@H]1O[C@@H]1OC[C@H](O)[C@H](O[C@@H]2OC[C@@H](O)[C@H](O)[C@H]2O)[C@H]1O (stereo not given in full)
inactive: activity change, negative = cytotoxicity (OV90) -11.9% [at 6.55 µM] | activity change, negative = cytotoxicity (PA-1) -3.2% [at 6.55 µM] | activity change, negative = cytotoxicity (SKOV3) 6.12% [at 6.55 µM] | activity change, negative = cytotoxicity (Tov-21-G) 4.71% [at 6.55 µM] | activity change, negative = cytotoxicity (Tov112D) 0.0459% [at 6.55 µM]

C=C(CCO[C@@H]1O[C@H](CO)[C@@H](O)[C@H](O)[C@H]1O)C(=O)O
inactive: Potency (OV90) | Potency (PA-1) | Potency (SKOV3) | Potency (Tov-21-G) | Potency (Tov112D)

C=C1CCC2[C@](C)(CO)CCC[C@@]2(C)[C@@H]1CCC1=CCOC1=O (stereo not given in full)
inactive: Potency (OV90) | Potency (PA-1) | Potency (SKOV3) | Potency (Tov-21-G) | Potency (Tov112D)

C/C(=C\CO)CC/C=C(\C)C(=O)O[C@@H]1O[C@H](CO)[C@@H](O)[C@H](O)[C@H]1O
inactive: Potency (OV90) | Potency (PA-1) | Potency (SKOV3) | Potency (Tov-21-G) | Potency (Tov112D)

CC1(C)CC[C@]2(C(=O)O[C@@H]3O[C@H](CO)[C@@H](O)[C@H](O)[C@H]3O)CC[C@]3(C)C(=CCC4[C@@]5(C)C[C@@H](O)[C@H](O)[C@@](C)(CO)C5[C@H](O)C[C@]43C)C2C1 (stereo not given in full)
inactive: Potency (OV90) | Potency (PA-1) | Potency (SKOV3) | Potency (Tov-21-G) | Potency (Tov112D)

CC1(C)CC[C@]2(C(=O)O)CC[C@]3(C)C(=CCC4[C@@]5(C)C[C@@H](O)[C@H](O)[C@](C)(CO)C5CC[C@]43C)[C@@H]2[C@@H]1O (stereo not given in full)
inactive: Potency (OV90)

CC1C(O)C(O)C2C(C(=O)OCCc3ccc(O)cc3)=COC(O[C@@H]3O[C@H](CO)[C@@H](O)[C@H](O)[C@H]3O)C12 (stereo not given in full)
inactive: Potency (OV90) | Potency (PA-1) | Potency (SKOV3) | Potency (Tov-21-G) | Potency (Tov112D)

O=C(O)c1ccnc(-c2cc(C(=O)NCCc3ccccc3)ccn2)c1
inactive: Potency (OV90) | Potency (PA-1) | Potency (SKOV3) | Potency (Tov-21-G) | Potency (Tov112D)

Cc1cccc(-c2nn3c(c2-c2ccnc4ccc(C(N)=O)cc24)CCC3)n1
inactive: Potency (OV90) | Potency (PA-1) | Potency (SKOV3) | Potency (Tov-21-G)

Cc1nc2cc(-c3cc(F)cc(C#N)c3)ccc2s1
inactive: Potency (OV90) | Potency (PA-1) | Potency (SKOV3) | Potency (Tov-21-G) | Potency (Tov112D)

CCC(C)/C=C(C)/C=C/C(=O)C1CCC(O)C(C)(O)C1=O (stereo not given)
inactive: Potency (OV90) | Potency (PA-1) | Potency (SKOV3) | Potency (Tov-21-G) | Potency (Tov112D)

C[C@H]1[C@H](C)CC[C@]2(C(=O)O)CC[C@]3(C(=O)O)C(=CCC4[C@@]5(C)CC[C@H](O[C@@H]6O[C@@H](C)[C@H](O)[C@@H](O)[C@H]6O)C(C)(C)C5CC[C@]43C)[C@H]12 (stereo not given in full)
inactive: Potency (OV90) | Potency (PA-1) | Potency (SKOV3) | Potency (Tov-21-G) | Potency (Tov112D)

O=C(O)c1ccnc2cc(C(OCC3CCC(F)(F)CC3)c3ccccc3Cl)[nH]c12 (stereo not given)
inactive: Potency (OV90) | Potency (PA-1) | Potency (SKOV3) | Potency (Tov-21-G) | Potency (Tov112D)

CC(CC12CCCN1C(=O)C1CCCN1C2=O)OC(N)=O (stereo not given)
inactive: Potency (OV90) | Potency (PA-1) | Potency (SKOV3) | Potency (Tov-21-G) | Potency (Tov112D)

CC1CCC2C(C)(C)[C@H](O)CC[C@]2(C)C12Cc1c(O)cc3c(c1O2)CN(C(CCC(=O)O)C(=O)O)C3=O (stereo not given in full)
inactive: Potency (OV90) | Potency (PA-1) | Potency (SKOV3) | Potency (Tov-21-G) | Potency (Tov112D)

O=C(OCC1OC(Oc2ccc(O)cc2COC(=O)C2(O)C(O)CCC(=O)C2OC(=O)C2C=CCC2)C(OC(=O)C2C=CCC2)C(O)C1O)C1C=CCC1 (stereo not given)
inactive: Potency (OV90) | Potency (PA-1) | Potency (SKOV3) | Potency (Tov-21-G) | Potency (Tov112D)

CC(=O)O[C@H]1C[C@@]2(C)[C@@H](CC[C@H]3[C@@]4(C)C=CC(=O)[C@@H](C)[C@@H]4[C@H](OC(C)=O)C(=O)[C@@]32C)/C1=C(\CCC=C(C)C)C(=O)O
inactive: Potency (OV90) | Potency (PA-1) | Potency (SKOV3) | Potency (Tov-21-G) | Potency (Tov112D)
